Values joined by “and” are separate entries in the source; they are usually repeats but may differ in a detail not shown here. Equal values may be shown once. A number with no mark means an inactive call. Active and inactive are the calls of the source.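 The calls were made as follows: active = thallium flux through the channel raised or lowered by more than 3 SD from vehicle-only wells, actives on both sides; inactive = the rest.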
Columns and labels:
Assay in all cases: BK channel mutant inhibitors and activators – cell-based, U2OS BacMam, thallium flux, beta subunits, selectivity assay, profiling panel (AID 1259406);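 also: initial slope of Thallos dye fluorescence rise after thallium is added; log ratio against the mean of 0.3% DMSO vehicle wells on the same plate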
F380Y/beta2Delta = conditions: U2OS BacMam BK variants, at 30 µM
F380Y/beta4 = conditions: U2OS BacMam BK variants, at 30 µM
[1] = target: Calcium-activated potassium channel subunit alpha-1 (Homo sapiens) + Leucine-rich repeat-containing protein 26 (Homo sapiens) (UniProt Q12791+Q2I0M4); conditions: U2OS BacMam BK variants, F380Y/Slo1WT/gamma1, at 30 µM
R275C = conditions: U2OS BacMam BK variants, at 30 µM
R275C/beta1 = conditions: U2OS BacMam BK variants, at 30 µM
R275C/beta2Delta = conditions: U2OS BacMam BK variants, at 30 µM
R275C/beta4 = conditions: U2OS BacMam BK variants, at 30 µM
R275C/Slo1WT/beta2 = conditions: U2OS BacMam BK variants, at 30 µM

Calcium-activated potassium channel subunit alpha-1 (Homo sapiens) + Leucine-rich repeat-containing protein 26 (Homo sapiens), sequence (Q2I0M4 whole entry, looked up, one chain of several): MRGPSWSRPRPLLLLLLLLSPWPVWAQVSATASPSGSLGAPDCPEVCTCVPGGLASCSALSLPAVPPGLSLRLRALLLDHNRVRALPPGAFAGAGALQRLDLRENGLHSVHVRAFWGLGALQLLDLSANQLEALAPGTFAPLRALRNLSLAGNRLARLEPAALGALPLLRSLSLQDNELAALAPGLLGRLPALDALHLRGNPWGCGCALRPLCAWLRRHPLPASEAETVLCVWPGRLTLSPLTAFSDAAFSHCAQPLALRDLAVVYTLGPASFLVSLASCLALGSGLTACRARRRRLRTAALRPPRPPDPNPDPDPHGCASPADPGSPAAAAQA

How did the log fold change Tl+ flux (F380Y/beta2Delta) turn out when `O=C1[C@H]2CCCC[C@H]2C(=O)N1CCCCN1CCN(c2nsc3ccccc23)CC1` was run?
The log fold change Tl+ flux was 0.0368.

And the log fold change Tl+ flux (F380Y/beta4)?
Its log fold change Tl+ flux is 0.0464.

And the log fold change Tl+ flux [1]?
Its log fold change Tl+ flux is -0.0162.

What about the log fold change Tl+ flux (R275C) of the same compound?
Its log fold change Tl+ flux is -0.0177.

What about the log fold change Tl+ flux (R275C/beta1) of the same compound?
The log fold change Tl+ flux was 0.107 (active).

And the log fold change Tl+ flux (R275C/beta2Delta)?
The log fold change Tl+ flux was 0.0344.

And the log fold change Tl+ flux (R275C/beta4)?
The log fold change Tl+ flux was 0.0306.

And the log fold change Tl+ flux (R275C/Slo1WT/beta2)?
The log fold change Tl+ flux was -0.00391.

Which log fold change Tl+ flux (F380Y/beta2Delta) does the source give for `COc1cc(C(=O)NC2CCCNC2)cc(OC)c1OC` (stereo not given) here?
The log fold change Tl+ flux was -0.0479.

And the log fold change Tl+ flux (F380Y/beta4)?
Its log fold change Tl+ flux is -0.0783.

What about the log fold change Tl+ flux [1] of the same compound?
Its log fold change Tl+ flux is 0.00703.

What about the log fold change Tl+ flux (R275C) of the same compound?
Its log fold change Tl+ flux is -0.0701.

What about the log fold change Tl+ flux (R275C/beta1) of the same compound?
Its log fold change Tl+ flux is -0.0128.

What about the log fold change Tl+ flux (R275C/beta2Delta) of the same compound?
The log fold change Tl+ flux was 0.000824.

And the log fold change Tl+ flux (R275C/beta4)?
The log fold change Tl+ flux was 0.00216.

What about the log fold change Tl+ flux (R275C/Slo1WT/beta2) of the same compound?
The log fold change Tl+ flux was -0.0186.

How did the log fold change Tl+ flux (F380Y/beta2Delta) turn out when `CN1CCC(=C2c3ccccc3C=Cc3ccccc32)CC1` was run?
The log fold change Tl+ flux was 0.14 (active).

And the log fold change Tl+ flux (F380Y/beta4)?
The log fold change Tl+ flux was 0.137 (active).

And the log fold change Tl+ flux [1]?
The log fold change Tl+ flux was -0.0742.

And the log fold change Tl+ flux (R275C)?
The log fold change Tl+ flux was -0.0182.

And the log fold change Tl+ flux (R275C/beta1)?
The log fold change Tl+ flux was 0.194 (active).

What about the log fold change Tl+ flux (R275C/beta2Delta) of the same compound?
Its log fold change Tl+ flux is 0.144 (active).

And the log fold change Tl+ flux (R275C/beta4)?
The log fold change Tl+ flux was 0.0955 (active).

What about the log fold change Tl+ flux (R275C/Slo1WT/beta2) of the same compound?
Its log fold change Tl+ flux is 0.0256.

Which log fold change Tl+ flux (F380Y/beta2Delta) does the source give for `O=C1CCc2ccc(OCCCCN3CCN(c4cccc(Cl)c4Cl)CC3)cc2N1` here?
Its log fold change Tl+ flux is -0.00576.

And the log fold change Tl+ flux (F380Y/beta4)?
Its log fold change Tl+ flux is 0.0383.

And the log fold change Tl+ flux [1]?
Its log fold change Tl+ flux is -0.0185.

What about the log fold change Tl+ flux (R275C) of the same compound?
Its log fold change Tl+ flux is -0.0555.

And the log fold change Tl+ flux (R275C/beta1)?
Its log fold change Tl+ flux is 0.056.

What about the log fold change Tl+ flux (R275C/beta2Delta) of the same compound?
Its log fold change Tl+ flux is 0.0181.

And the log fold change Tl+ flux (R275C/beta4)?
Its log fold change Tl+ flux is 0.0353.

What about the log fold change Tl+ flux (R275C/Slo1WT/beta2) of the same compound?
The log fold change Tl+ flux was 0.0373.

Which log fold change Tl+ flux (F380Y/beta2Delta) does the source give for `COc1cc(C)c(Cc2cnc(N)nc2N)cc1OC` here?
Its log fold change Tl+ flux is 0.0137.

And the log fold change Tl+ flux (F380Y/beta4)?
Its log fold change Tl+ flux is 0.0281.

What about the log fold change Tl+ flux [1] of the same compound?
Its log fold change Tl+ flux is 0.0784.

And the log fold change Tl+ flux (R275C)?
The log fold change Tl+ flux was -0.0521.

What about the log fold change Tl+ flux (R275C/beta1) of the same compound?
Its log fold change Tl+ flux is 0.0546.

And the log fold change Tl+ flux (R275C/beta2Delta)?
The log fold change Tl+ flux was 0.0143.

And the log fold change Tl+ flux (R275C/beta4)?
The log fold change Tl+ flux was 0.00157.

What about the log fold change Tl+ flux (R275C/Slo1WT/beta2) of the same compound?
The log fold change Tl+ flux was 0.0258.

`Cc1cn([C@H]2C=C[C@@H](CO)O2)c(=O)[nH]c1=O` was tested. Which log fold change Tl+ flux (F380Y/beta2Delta) did it give?
Its log fold change Tl+ flux is 0.00122 and 0.00603.

And the log fold change Tl+ flux (F380Y/beta4)?
Its log fold change Tl+ flux is -0.027 and 0.00706.

And the log fold change Tl+ flux [1]?
The log fold change Tl+ flux was 0.0426 and -0.00611.

What about the log fold change Tl+ flux (R275C) of the same compound?
Its log fold change Tl+ flux is -0.1 and -0.00698.

What about the log fold change Tl+ flux (R275C/beta1) of the same compound?
Its log fold change Tl+ flux is -0.02 and 0.0272.

And the log fold change Tl+ flux (R275C/beta2Delta)?
The log fold change Tl+ flux was -0.0201 and 0.00371.

And the log fold change Tl+ flux (R275C/beta4)?
The log fold change Tl+ flux was 0.0202 and -0.00131.

And the log fold change Tl+ flux (R275C/Slo1WT/beta2)?
The log fold change Tl+ flux was 0.0395 and 0.0392.

What does the source list for `CCOc1cc(CC(=O)N[C@@H](CC(C)C)c2ccccc2N2CCCCC2)ccc1C(=O)O`?
log fold change Tl+ flux (F380Y/beta2Delta): 0.217 (active); log fold change Tl+ flux (F380Y/beta4): 0.297 (active); log fold change Tl+ flux [1]: 0.0882; log fold change Tl+ flux (R275C): -0.00436; log fold change Tl+ flux (R275C/beta1): 0.495 (active); log fold change Tl+ flux (R275C/beta2Delta): 0.262 (active); log fold change Tl+ flux (R275C/beta4): 0.161 (active); log fold change Tl+ flux (R275C/Slo1WT/beta2): 0.0386

Which results are given for `C[C@@H]1C[C@H]2[C@@H]3C[C@H](F)C4=CC(=O)C(Cl)=C[C@]4(C)[C@@]3(F)[C@@H](O)C[C@]2(C)[C@@]1(O)C(=O)CO`?
log fold change Tl+ flux (F380Y/beta2Delta): -0.0145; log fold change Tl+ flux (F380Y/beta4): 0.131 (active); log fold change Tl+ flux [1]: 0.0637; log fold change Tl+ flux (R275C): 0.0158; log fold change Tl+ flux (R275C/beta1): 0.354 (active); log fold change Tl+ flux (R275C/beta2Delta): 0.0934; log fold change Tl+ flux (R275C/beta4): 0.148 (active); log fold change Tl+ flux (R275C/Slo1WT/beta2): 0.0468

Which results are given for `COc1cc(C)nc(-n2nc(C)cc2OC)n1`?
log fold change Tl+ flux (F380Y/beta2Delta): -0.0214; log fold change Tl+ flux (F380Y/beta4): -0.018; log fold change Tl+ flux [1]: -0.00579; log fold change Tl+ flux (R275C): 0.031; log fold change Tl+ flux (R275C/beta1): 0.00544; log fold change Tl+ flux (R275C/beta2Delta): 0.0107; log fold change Tl+ flux (R275C/beta4): -0.0217; log fold change Tl+ flux (R275C/Slo1WT/beta2): -0.00369

Which log fold change Tl+ flux (F380Y/beta2Delta) does the source give for `CC(c1cc2ccccc2s1)N(O)C(N)=O` (stereo not given) here?
The log fold change Tl+ flux was 0.0219.

And the log fold change Tl+ flux (F380Y/beta4)?
The log fold change Tl+ flux was 0.0185.

What about the log fold change Tl+ flux [1] of the same compound?
The log fold change Tl+ flux was 0.0287.

What about the log fold change Tl+ flux (R275C) of the same compound?
Its log fold change Tl+ flux is 0.00217.

And the log fold change Tl+ flux (R275C/beta1)?
The log fold change Tl+ flux was 0.0284.

And the log fold change Tl+ flux (R275C/beta2Delta)?
The log fold change Tl+ flux was 0.0541.

What about the log fold change Tl+ flux (R275C/beta4) of the same compound?
The log fold change Tl+ flux was -0.0188.

And the log fold change Tl+ flux (R275C/Slo1WT/beta2)?
The log fold change Tl+ flux was 0.0381.

Which results are given for `CN(C)CC[C@@H](c1ccc(Br)cc1)c1ccccn1`?
log fold change Tl+ flux (F380Y/beta2Delta): -0.012; log fold change Tl+ flux (F380Y/beta4): 0.0692; log fold change Tl+ flux [1]: 0.0361; log fold change Tl+ flux (R275C): -0.0783; log fold change Tl+ flux (R275C/beta1): 0.0411; log fold change Tl+ flux (R275C/beta2Delta): 0.0403; log fold change Tl+ flux (R275C/beta4): 0.00601; log fold change Tl+ flux (R275C/Slo1WT/beta2): 0.00129

`CC(C)c1nc(CN(C)C(=O)N[C@H](C(=O)N[C@@H](Cc2ccccc2)C[C@H](O)[C@H](Cc2ccccc2)NC(=O)OCc2cncs2)C(C)C)cs1` was tested. Which log fold change Tl+ flux (F380Y/beta2Delta) did it give?
Its log fold change Tl+ flux is -0.548 (active).

And the log fold change Tl+ flux (F380Y/beta4)?
The log fold change Tl+ flux was -0.505 (active).

And the log fold change Tl+ flux [1]?
The log fold change Tl+ flux was -0.199 (active).

What about the log fold change Tl+ flux (R275C) of the same compound?
The log fold change Tl+ flux was -0.232 (active).

What about the log fold change Tl+ flux (R275C/beta1) of the same compound?
Its log fold change Tl+ flux is 0.0641.

And the log fold change Tl+ flux (R275C/beta2Delta)?
The log fold change Tl+ flux was -0.208 (active).

And the log fold change Tl+ flux (R275C/beta4)?
The log fold change Tl+ flux was -0.0726.

And the log fold change Tl+ flux (R275C/Slo1WT/beta2)?
Its log fold change Tl+ flux is 0.0476.

For `C[C@@H]1CN(CCCn2c3ccccc3c3ccccc32)C[C@H](C)N1`, which log fold change Tl+ flux (F380Y/beta2Delta) is on record?
The log fold change Tl+ flux was 0.138 (active).

What about the log fold change Tl+ flux (F380Y/beta4) of the same compound?
The log fold change Tl+ flux was 0.64 (active).

What about the log fold change Tl+ flux [1] of the same compound?
Its log fold change Tl+ flux is 0.0245.

What about the log fold change Tl+ flux (R275C) of the same compound?
The log fold change Tl+ flux was 0.377 (active).

And the log fold change Tl+ flux (R275C/beta1)?
The log fold change Tl+ flux was 0.219 (active).

And the log fold change Tl+ flux (R275C/beta2Delta)?
Its log fold change Tl+ flux is 0.146 (active).

What about the log fold change Tl+ flux (R275C/beta4) of the same compound?
Its log fold change Tl+ flux is 0.312 (active).

And the log fold change Tl+ flux (R275C/Slo1WT/beta2)?
The log fold change Tl+ flux was 0.00517.

How did the log fold change Tl+ flux (F380Y/beta2Delta) turn out when `O=c1[nH]cnc2c1ncn2[C@H]1CC[C@@H](CO)O1` was run?
The log fold change Tl+ flux was 0.0117.

What about the log fold change Tl+ flux (F380Y/beta4) of the same compound?
Its log fold change Tl+ flux is -0.00261.

And the log fold change Tl+ flux [1]?
The log fold change Tl+ flux was 0.0216.

And the log fold change Tl+ flux (R275C)?
Its log fold change Tl+ flux is -0.0353.

And the log fold change Tl+ flux (R275C/beta1)?
The log fold change Tl+ flux was -0.00622.

What about the log fold change Tl+ flux (R275C/beta2Delta) of the same compound?
The log fold change Tl+ flux was -0.00829.

What about the log fold change Tl+ flux (R275C/beta4) of the same compound?
The log fold change Tl+ flux was 0.000837.

What about the log fold change Tl+ flux (R275C/Slo1WT/beta2) of the same compound?
The log fold change Tl+ flux was 0.00413.

How did the log fold change Tl+ flux (F380Y/beta2Delta) turn out when `COc1cc(C(=O)NS(=O)(=O)c2ccccc2C)ccc1Cc1cn(C)c2ccc(NC(=O)OC3CCCC3)cc12` was run?
Its log fold change Tl+ flux is 0.327 (active).

What about the log fold change Tl+ flux (F380Y/beta4) of the same compound?
Its log fold change Tl+ flux is 0.428 (active).

And the log fold change Tl+ flux [1]?
Its log fold change Tl+ flux is 0.314 (active).

And the log fold change Tl+ flux (R275C)?
Its log fold change Tl+ flux is -0.0565.

And the log fold change Tl+ flux (R275C/beta1)?
The log fold change Tl+ flux was 0.581 (active).

What about the log fold change Tl+ flux (R275C/beta2Delta) of the same compound?
Its log fold change Tl+ flux is 0.38 (active).

And the log fold change Tl+ flux (R275C/beta4)?
The log fold change Tl+ flux was 0.546 (active).

What about the log fold change Tl+ flux (R275C/Slo1WT/beta2) of the same compound?
The log fold change Tl+ flux was 0.0699.

From PubChem BioAssay
